Bioassay records deposited in PubChem BioAssay by several laboratories.
In the library only some 3.2% were active in any assay of this set; here they are far more common.
APOBEC3G inh: APOBEC3G (human) deaminase inhibition; recombinant A3G, ssDNA deamination FAM/TAMRA fluorescence; inhibition, % at 20 µM; 330,000 tested, 0.28% active; AID 493012;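 active = inhibition of at least 40% at 20 µM, with no more than 30% in the related APOBEC3A deaminase screen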;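 also: plate controls were DMSO wells with A3G for no effect and wells lacking A3G enzyme for full effect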
Target sequence (Q9HC16 whole entry, looked up): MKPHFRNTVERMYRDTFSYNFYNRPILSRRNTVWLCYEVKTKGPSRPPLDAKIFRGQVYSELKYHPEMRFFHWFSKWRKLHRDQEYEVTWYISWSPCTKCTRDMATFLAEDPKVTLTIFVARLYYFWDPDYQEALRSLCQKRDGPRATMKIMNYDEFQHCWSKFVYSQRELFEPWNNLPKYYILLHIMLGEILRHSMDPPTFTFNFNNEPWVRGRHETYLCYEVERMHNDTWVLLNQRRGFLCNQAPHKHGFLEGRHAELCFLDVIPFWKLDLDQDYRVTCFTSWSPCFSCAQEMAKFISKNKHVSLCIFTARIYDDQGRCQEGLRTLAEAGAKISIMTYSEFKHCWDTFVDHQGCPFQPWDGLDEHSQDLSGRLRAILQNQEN
A3A deaminase: blocks human APOBEC3A ssDNA deamination | inhibition, % at 20 µM | recombinant A3A, FAM/TAMRA ssDNA deamination fluorescence | AID 493011 | P31941 | 330,000 tested, 0.41% active;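 active = at least 40% inhibition at 20 µM here, with at most 30% in a related deaminase screen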;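 also: plate controls were A3A with DMSO for no effect and wells lacking A3A enzyme for full effect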
AHR act: human AHR activation; P35869; AHR-responsive luciferase reporter cells, luminescence; activation, % at 5 µM; 320,000 tested, 2.5% active; AID 2796; in the data active = activation above about 47%;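 also: 0% = vehicle wells and 100% = reference agonist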
NTR1 ag: agonists of human neurotensin receptor NTR1 | 330,000 tested, 0.17% active | NTR1-U2OS beta-arrestin-GFP spot imaging, agonist mode | activation, % at 20 µM;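 active = activation at or above 40% of the spot to cytoplasm intensity ratio, with at least 20 cells analyzed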;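 also: 0% = DMSO without peptide and 100% = 100 nM NTR1 peptide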
Starred values were filed as active, the others as inactive; x = not tested or not shown.

SMILES	APOBEC3G inh	A3A deaminase	AHR act	NTR1 ag
COc1ccc(C2=CC(=O)C[C@H](c3ccc(F)cc3)C2)c(OC)c1	-7	-4	8	0
COc1ccc(C(=O)Nc2cc(OC)cc(OC)c2)cc1	-11	-4	57*	-1
CCCCc1ccc(NC(=S)NCc2ccc(OC)cc2)cc1	-8	0	1	2
CC1=NN(C(N)=S)C(=O)C1N=Nc1ccccc1 (stereo not drawn)	-2	-1	70*	2
Cc1ccc2[nH]c(C(=O)Nc3ccc(F)cc3)cc2c1	-4	-3	11	0
COc1ccc(NC(=S)Nc2ccc(N)c([N+](=O)[O-])c2)cc1	-13	-4	62*	0
CS(=O)(=O)c1[nH]nc(-c2cccc(Cl)c2)c1C#N	-7	-2	0	1
CSc1ccc(C#N)cc1NC(=O)c1ccc(Cl)cc1Cl	-3	-1	59*	1
CCCCCc1nnc(NC(=O)c2ccc(N3CCCC3=O)cc2)s1	-2	2	6	2
O=C(C[n+]1cccc2ccccc21)c1ccc(Br)cc1	-6	-7	65*	-2
CCOc1ccccc1N(CC(=O)NC(C)(C)C)C(=O)CCC(=O)Nc1nccs1	-7	-4	-2	1
CCn1nc(C)c(NS(=O)(=O)c2ccccc2)c1C	-4	0	0	-1
O=C(CSc1ncccn1)N1CCN(S(=O)(=O)c2ccccc2)CC1	-9	-2	2	0
O=c1nc(N2CCCC2)nc(N2CCCC2)[nH]1	-18	-7	2	0
Cc1ccc(NCC(=O)c2ccccc2)cc1Cl	-8	-4	-3	1
CN1CCSc2ccc(C(=O)NCc3cccc(F)c3)cc21	-7	-6	67*	-3
CC(C)n1cc(/C=C2/NC(=O)NC2=O)c2ccccc21	-5	-3	74*	2
Cc1nc2cc(NCc3ccc(Cl)cc3)ccc2n1C	24	-6	24	1
CC(Oc1cccnc1[N+](=O)[O-])C(=O)Nc1ccc(Cl)cn1 (stereo not drawn)	2	-5	56*	-1
Nc1ccc2oc(-c3cc(Br)ccc3Cl)nc2c1	-8	1	49*	2
Cn1c(-c2nnn(-c3ccc(F)cc3)n2)cc2ccccc21	-8	-3	69*	3
Brc1csc(/C=N/Nc2nc3ccccc3s2)c1	-4	3	100*	24
O=C(NCc1cccnc1)c1cc(Cl)ccc1[N+](=O)[O-]	-3	2	74*	2
CCOc1ccc(NC(=S)N(Cc2ccc(Cl)cc2)Cc2ccco2)cc1	-1	-1	6	3
COc1cc(OC)c(C(=O)OC(C)C(=O)Nc2cccc(C(F)(F)F)c2)cc1OC (stereo not drawn)	-1	4	1	1
SMILES	APOBEC3G inh	A3A deaminase	AHR act	NTR1 ag
CC(C)(C)OC(=O)[C@H](Cc1ccccc1)NC(=O)c1[nH]cnc1C(=O)Nc1cccc(Cl)c1	-3	1	11	27
Cc1ccc(-c2nc(Nc3ccc(N4CCOCC4)cc3)c3ccccc3n2)cc1	13	2	70*	32
C[n+]1ccccc1/C=C/c1ccc(C#N)cc1	x	x	-1	x
CCN(CC)S(=O)(=O)c1ccc2c(c1)oc(=O)n2CC(=O)NC1CCCCC1	1	-3	-4	0
S=C(Nc1ccccn1)c1ccccn1	18	6	61*	4
CCOC(=O)c1oc2nc(CC(C)C)c3c(c2c1N)CCCC3	-2	-3	6	6
C[N+]1(CC(=O)OC2CCCCCCCCCCC2)CCCC1	37	80	1	0
COc1cccc(OC)c1C(=O)Nc1nnc(-c2ccc(F)cc2)s1	-6	-3	74*	0
C/C(=N/Nc1ccnc2cc(Cl)ccc12)c1ccc(N)cc1	-6	-3	57*	-4
COCCn1c(SCC(=O)Nc2ccc(C(N)=O)cc2)nc2c([nH]c3ccccc32)c1=O	-3	1	52*	0
Cc1ccc(OCc2n[nH]c(=S)n2Cc2ccccc2)cc1	-10	-8	1	1
Cc1sc2ncnc(N[C@@H](Cc3c[nH]c4ccccc34)C(=O)O)c2c1C	-2	-1	48*	-2
Cc1ccc(Nc2nnc(SCC(=O)c3ccc(Br)s3)s2)c(C)c1	-4	6	60*	3
CC(C)(C)c1cc(C(=O)N/N=C/c2ccc(-c3ccccc3[N+](=O)[O-])o2)n[nH]1	-3	-4	50*	3
CCOC(=O)c1sc(N/N=C/c2cc(Br)c(O)c(OC)c2)nc1C	-2	-7	67*	6
CCCc1cc(=O)n2[nH]c(-c3ccccc3)cc2n1	-4	-4	72*	-2
c1ccc(-c2nc3ccccc3[nH]2)cc1	-5	0	27	-2
